Data reported in PubChem BioAssay AID1851 (National Center for Advancing Translational Sciences (NCATS), 2009).
In all, about 16,000 compounds went through this assay and about 2,600 (16%) were called active. About 20% were inconclusive and are not listed. Calls come from the whole dose curve; as a rule, active = well fitted curve in the direction sought with a large enough effect; inconclusive = small, poorly fitted or top-dose-only effect, or effect the other way; inactive = no such curve, though single readings can be large or run the other way. Only a sample is shown. More than one record can exist for a structure, and the calls need not agree.

Biological target: Cytochrome P450 2D6 (Homo sapiens) (UniProt P10635)
Assay: Cytochrome panel assay with activity outcomes
Details: recombinant CYP, pro-luciferin dealkylation, luminescence, p450-cyp2d6; series mostly up to 57.1 µM; activity, negative = inhibition: at the top concentration
% is set by controls: 0 for no effect and ±100 for the full control effect.

Cytochrome P450 2D6 (Homo sapiens), sequence (P10635 whole entry, looked up): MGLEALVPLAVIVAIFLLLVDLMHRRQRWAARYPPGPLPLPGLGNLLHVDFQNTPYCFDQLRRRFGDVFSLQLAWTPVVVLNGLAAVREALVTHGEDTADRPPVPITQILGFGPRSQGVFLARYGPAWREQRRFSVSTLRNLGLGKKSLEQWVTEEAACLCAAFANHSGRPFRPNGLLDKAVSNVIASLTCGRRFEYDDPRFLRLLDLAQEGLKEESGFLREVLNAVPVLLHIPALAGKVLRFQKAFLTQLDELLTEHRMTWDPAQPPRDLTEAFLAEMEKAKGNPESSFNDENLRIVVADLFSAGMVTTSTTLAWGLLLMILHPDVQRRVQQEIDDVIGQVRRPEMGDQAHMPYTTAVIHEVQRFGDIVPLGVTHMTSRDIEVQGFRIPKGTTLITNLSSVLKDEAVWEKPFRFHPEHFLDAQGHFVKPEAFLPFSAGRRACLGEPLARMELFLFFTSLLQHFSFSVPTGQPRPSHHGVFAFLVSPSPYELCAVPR

activity, negative = inhibition, inactive:
CN(N=O)c1ccc(/C=C\c2ccnc3ccccc23)cc1 -11% [at 11.4 µM]
CCC(=O)Nc1cccc(C(=O)/C=C/c2ccccc2)c1 -16.4%
O=C(O)/C=C\c1cnc[nH]1 -4.82%
COc1ccc(-c2cc(CNC(C)=O)on2)cc1 21.2%
COCC(=O)N(C)c1nnc(-c2ccc([N+](=O)[O-])cc2)s1 6.42%
CCCC[C@@H]1C[C@H]1C(NC(=O)c1ccccc1)c1ccccc1C(F)(F)F (stereo partly specified) 11.1%
COc1ccc(O)c(/C=N/NC(=O)CSc2nnc(C)n2-c2ccccc2)c1 -4.14%
CC1Cc2ccccc2N1Cc1nc2cc(C(F)(F)F)ccc2c(=O)[nH]1 (stereo unspecified) -35.2%
O=S(=O)(c1ccccc1)N1CCC2(CCN(c3ncccn3)CC2)CC1 1.44%
Cc1c(C)c(C)c(CC2(C)CSC2)c(CC2(C)CSC2)c1C 7.89% [at 11.4 µM]
C=CC(=O)NC(NC(=O)C=C)c1ccc(Br)cc1 11%
COc1ccccc1C1=NOC(COC(=O)c2ccc3ccccc3n2)C1 (stereo unspecified) -15.5%
O=C1CC(=O)C(n2cncn2)C(c2cccc(Cl)c2)C1 (stereo unspecified) -36.4%
Cc1n[nH]c(=O)[nH]c1=O -2.55% [at 25.6 µM]
O=C1CCc2cc(OCCCCc3nnnn3C3CCCCC3)ccc2N1 4.92%
CCCCN1C(=O)NC(NC(=O)c2ccco2)(C(F)(F)F)C1=O (stereo unspecified) -11.1%
NC(=O)c1csc(-c2ccc(CO)o2)n1 0.271% [at 11.4 µM]
CS(=O)(=O)Nc1cccc(-c2nc(N3CCOCC3)c3ccccc3n2)c1 -11.6%
CSc1cc(C)nc(NC(C)=O)n1 -5.56%
CO[C@@H]1COC(=O)C/C=C\[C@@H](C)[C@@H]2C=C[C@H](O)[C@@H](COC(=O)CCC[C@H]1C)O2 4.34% [at 11.4 µM]
Cc1nonc1NCn1nnc2ccccc21 8.37%
CCCn1nc(Oc2nc(NCC)nc(NC(C)C)n2)ccc1=O 18%
COCC(=O)N1CCC2(CCCN(C(=O)Nc3cccc(C#N)c3)C2)CC1 9.12%
Cc1cc(SC(C)C(=O)Nc2c(C)n(C)n(-c3ccccc3)c2=O)nc2ccccc12 (stereo unspecified) -1.98%
C[C@@H](C(=O)O)[C@H]1C[C@]1(C)[C@H](NC(=O)OCc1ccccc1)c1ccccc1 1.3%
O=C(NCCO)c1cc2c(s1)CCC2 23.4%
O=C(O)COc1ccc(-c2nccc(-c3cccs3)n2)cc1 -18.2%
Cc1c(NC(=O)CSc2nnnn2C)c(=O)n(-c2ccccc2)n1C 3.7%
Cc1ccc(C(C)C)n1C(=O)OC(C)(C)C 0.591% [at 11.4 µM]
O=[N+]([O-])c1ccc(CSCc2ccc(Cl)cc2)cc1 -20.5% [at 11.4 µM]
CO[C@H]1COC(=O)C/C=C\[C@H](C)[C@@H](OC)COC(=O)[C@H](Cc2ccccc2)NC(=O)C/C=C\[C@@H]1C -13.7% [at 11.4 µM]
N[C@H](CCC(=O)NCC(=O)O)C(=O)O 6.41%
CC(=O)N1CCC2(CC1)CN(c1ccccn1)C2 -17.2%
COc1ccc(-n2nc(C(=O)NCC(=O)Nc3ccccn3)c3ccccc3c2=O)cc1 -12.4%
Cc1ccc(-c2ccc(=O)n(CC(=O)NCCN(C)C)n2)cc1 -7.07%
COc1ccc(-n2cnc3sc(-c4ccccc4)cc3c2=O)cc1 3.48%

AC50, active:
Cc1cccc(NC(=O)Cn2c(=O)oc3ccccc32)c1 3.16 µM
CN(C)Cc1ccccc1-c1cncnc1NCc1cccs1 12.6 µM
Cc1ccc(COc2ccc(Br)cc2/C=N/O)cc1 17.8 µM
CN(C)Cc1ccccc1-c1nc(N2CCOCC2)c2ccccc2n1 7.94 µM
Cc1ccccc1-c1nc(-n2ccnc2)c2ccccc2n1 15.8 µM
COc1ccccc1-c1nc(N(C)Cc2ccco2)c2ccccc2n1 1 µM
COc1ccccc1-c1cncnc1NCc1ccccc1 15.8 µM
NCCCCCc1nnc(SCc2ccc(Cl)cc2Cl)o1 1.41 µM
S=C1SCN(CCN2CCOCC2)CN1Cc1ccccc1 12.6 µM
O=S(=O)(c1ccccc1)N1CCC[C@@]2(CCN(Cc3nccs3)C2)C1 2.51 µM
Cc1cc(C(F)F)n2ncc(C(=O)NCc3ccccc3C(F)(F)F)c2n1 5.01 µM

AC50, 31.6 µM (active) and inactive:
O=C(Nc1ccc([N+](=O)[O-])cc1Cl)c1cc(Cl)ccc1O
